# Sampled rows, rich in hits. Any-hit rate of the full collection: about 2.8%.
# PvdQ inh: blocks Pseudomonas aeruginosa PvdQ acylase activity. purified PvdQ acylase, fluorescence plate reader. inhibition, % at 10 µM. actives 0.063% (n = 340,000); in the data active means inhibition above about 30%, passing the limit was not always enough;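 further: 0% = vehicle neutral wells and 100% = reference inhibitor wells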
# SIRT5 block: inhibitors of human sirtuin-5 desuccinylase; Purified SirT5, succinyl-peptide AMC, trypsin-coupled fluorescence; AID 652115; inhibition, % at 15 µM; Q9NXA8; actives 1.1% (n = 330,000); in the data active means inhibition above about 15%
# Target sequence (Q9NXA8 whole entry, looked up): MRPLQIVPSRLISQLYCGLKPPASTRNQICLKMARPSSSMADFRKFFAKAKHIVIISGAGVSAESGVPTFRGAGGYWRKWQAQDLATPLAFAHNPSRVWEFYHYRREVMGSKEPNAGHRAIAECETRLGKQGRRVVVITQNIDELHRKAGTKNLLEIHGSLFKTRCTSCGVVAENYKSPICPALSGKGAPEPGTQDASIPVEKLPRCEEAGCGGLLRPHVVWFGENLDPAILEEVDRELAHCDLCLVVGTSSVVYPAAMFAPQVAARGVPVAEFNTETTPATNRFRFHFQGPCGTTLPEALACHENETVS
# PglD inh: PglD (C. jejuni) enzyme inhibition | purified PglD enzyme, DTNB colorimetric CoA detection | inhibition, % at 12.5 µM | actives 0.098% (n = 360,000) | AID 602405; in the data active means inhibition above about 16%, passing the limit was not always enough
# FGF22 binding: binders of recombinant human FGF22 by thermal shift; activity (Tm shift, normalised), % at 9.99 µM; Q9HCT0; SYPRO orange fluorescence; percent of sucrose octasulfate shift, DMSO zero; actives 1.5% (n = 340,000); AID 651658;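 active means mean Tm shift, scaled 0 neutral to 100 positive control, at about 1.3% or above, every replicate too, limit read from the data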
# CDK5 p35 inh: CDK5/p35 (human) kinase inhibition; Recombinant CDK5/p35, ADP-Glo luminescence, 60 min; inhibition, % at 10 µM; actives 0.01% (n = 330,000);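 active means highest replicate inhibition of at least 50% and at least 75% of replicates reaching 50%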;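 further: plate controls were DMSO neutral control for no effect and GW8510 at 10 µM for full effect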
# dFosB activator: activators of mouse delta FosB homodimer. AID 493131. purified delta FosB, TAMRA-CDK5 oligo fluorescence polarization; percent of positive-control signal above neutral wells. activation, % at 25 µM. P13346. actives 0.99% (n = 340,000);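 active means mean activation above about 17%, with every replicate also reaching it, limit read from the data, passing the limit was not always enough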
# * hit, by the source's call; · = no result shown.
SMILES,PvdQ inh,SIRT5 block,PglD inh,FGF22 binding,CDK5 p35 inh,dFosB activator
NCCNc1ccc(C(=O)N2c3ccccc3Sc3ccccc32)cc1[N+](=O)[O-],1.9,-1.5,-1.4,0.0,-0.3,53.8*
CC(C)OCCCn1c(SCC(=O)N2CCCC2=O)nc2ccccc2c1=O,-12.8,-2.0,1.1,0.1,-1.3,-4.1
C[C@@H]1CN([C@H](C)CO)C(=O)c2cc(NS(=O)(=O)c3ccccc3)ccc2O[C@@H]1CN(C)CC1CCCCC1,·,3.1,0.1,0.2,·,·
COC(=O)c1c(NC(=O)CC2SC(N)=NC2=O)sc(C)c1C (configuration not stated),-13.4,-0.2,·,43.6*,-2.9,-0.1
CN1C(=O)c2cc(NC(=O)C3CCCCC3)ccc2OC[C@H]2O[C@@H](CC(=O)NCCc3ccncc3)CC[C@H]21,·,0.3,1.5,0.0,·,·
Nc1nc(Nc2ccccc2)nc(NCc2ccccc2)c1[N+](=O)[O-],-5.6,-4.1,·,-0.1,1.0,34.2*
O=C(NCCc1c[nH]c2ccccc12)c1cc2sccc2n1Cc1ccccc1,-6.5,·,-6.4,·,1.3,-8.0
CN(C[C@H]1[C@H](c2ccccc2)[C@@H](CO)N1C(=O)C1CCC1)C(=O)c1ccccn1,·,15.7*,2.4,-0.9,·,·
C[C@H](O)C#Cc1ccc2c(c1)O[C@@H](CN(C)Cc1ccc(-c3ccccc3)cc1)[C@@H](C)CN([C@@H](C)CO)S2(=O)=O,·,30.2*,-3.3,-0.2,·,·
CO[C@H]1CN(C)C(=O)c2ccc(NC(=O)c3cnccn3)cc2OC[C@H](C)N(CCc2ccccc2)C[C@H]1C,·,5.8,1.5,0.0,·,·
C[C@H]1CN([C@@H](C)CO)C(=O)Cc2cc(NS(=O)(=O)c3cccs3)ccc2O[C@@H]1CN(C)C(=O)NC1CCCCC1,·,2.9,-0.6,-0.3,·,·
C=C1c2cccc(O)c2C(=O)C2C(=O)[C@]3(O)C(=O)C(C(N)=O)C(=O)[C@@H](N(C)C)[C@@H]3[C@@H](O)[C@H]12 (some centres not stated),2.9,45.7*,1.0,-0.2,0.6,-16.1
C/C(N)=C(/C#N)C(=O)COC(=O)CNS(=O)(=O)c1c(F)cccc1F,-2.8,-1.0,-3.0,43.5*,-4.8,0.2
COc1ccc(C2C([N+](=O)[O-])=C(C)N(C)C(=O)N2C)cc1OC (configuration not stated),-6.5,3.2,·,0.2,0.2,2.4
O=C(Cc1cccs1)Nc1cccc([N+](=O)[O-])c1,-3.8,-3.2,·,43.4*,0.1,-5.2
CC(C)NC(=O)N(C)C[C@@H]1Oc2ccc(NS(=O)(=O)c3ccc(Cl)cc3)cc2C(=O)N([C@@H](C)CO)C[C@H]1C,·,-5.5,10.1,0.1,·,·
CSc1ccccc1NC(=O)COC(=O)CCC(=O)c1ccc(F)cc1,6.3,19.6*,·,-0.4,0.6,1.2
COCCCN1C(=O)C(CC(=O)NC(c2ccccc2)c2ccccc2)CC(C(=O)N2CCOCC2)=C1C (configuration not stated),·,29.4*,-2.6,0.1,·,·
C/C(=N\S(=O)(=O)c1ccc(C)cc1)NC(=S)Nc1ccccc1,-10.9,-3.5,·,43.7*,1.0,-6.6
C=CCNC(=O)CN1CCC(c2nc3cc(C)c(C)cc3[nH]2)CC1,1.7,17.7*,-11.3,-0.1,1.1,1.8
O=C(c1ccccn1)N1CCN(S(=O)(=O)c2ccc(F)cc2)CC1,27.1,2.4,·,0.6,0.7,2.1
CCN(C[C@@H]1[C@@H](c2ccccc2)[C@H](CO)N1C(=O)C1CC1)C(=O)NC1CCCC1,·,32.0*,1.7,0.0,·,·
CCC(C)C(=O)Nc1nnc(SCC(=O)Nc2ccc(F)cc2)s1 (configuration not stated),-19.0,0.8,·,0.2,0.4,-2.9
NC(=O)c1ccsc1NC(=O)c1ccc(N2CCCC2=O)cc1,-6.9,·,·,43.5*,3.1,-12.9
O=C(NCC1CC1)[C@H]1[C@H](CO)[C@H]2Cn3c(cccc3=O)[C@@H]1N2C(=O)c1cccnc1,·,2.5,6.1,-0.2,·,·
Cc1ccc(S(=O)(=O)Nc2ccc3c(c2)C(=O)N([C@H](C)CO)C[C@H](C)[C@H](CN(C)Cc2ccc(Cl)c(Cl)c2)OCCCC[C@H](C)O3)cc1,·,7.2,·,-0.6,·,·
CN(C)c1ccc2c(c1)[C@H]1C[C@H](CC(=O)NCc3ccc(Oc4ccccc4)cc3)O[C@@H](CO)[C@H]1O2,·,10.0,-2.4,0.1,·,·
Nc1nc(Nc2ccccc2)nc(NC2CCCCC2)c1[N+](=O)[O-],14.5,-1.9,-6.1,0.1,6.8,72.7*
O=S(=O)(N[C@H]1CC[C@H](CCn2cc(C3CC3)nn2)O[C@@H]1CO)c1ccc(F)cc1,·,3.1,2.5,0.0,·,·

# Bioassay records (PubChem BioAssay)
